This note sets out measurements from PubChem BioAssay AID2148 (The Scripps Research Institute Molecular Screening Center, 2009).

SMILES strings stand for the structures. The whole screen tested about 2,400 compounds, of which about 1,500 (62%) were called active. No stated cut-off is given here; in the data, active means inhibition above about 22%; inactive means the rest. The set was probably picked from earlier hits. The list is a sample of the results.

The experiment has as its target Melanin-concentrating hormone receptor 1 (Homo sapiens) (UniProt Q99705). As to the kind of experiment: MCHR1 antagonists in cells, counter-screen for GPR7 antagonist project, cell-based, fluorescence, human (AID 2148).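 Further: 0% = vehicle with agonist and 100% = vehicle without agonist.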 Particulars: MCHR1-expressing cells, fluorescence antagonist assay; at 4.4 µM; hits give high values.
Take `N#CC1=C(SCc2ccc(C#N)cc2)N=C(N)C(c2nc(-c3ccccc3)cs2)C12CCCCC2` (configuration not stated): the inhibition is 24.5% (active).

On to `CCN(CC)CCOCCOc1ccc(Cl)c2ccccc12`, for which the inhibition is 19.4% (inactive).

With `N=c1c2c(-c3ccccc3)c(-c3ccccc3)n(Cc3ccccc3)c2ncn1CCCO`, the inhibition was 38.1% (active).

Take `CS(=O)(=O)Nc1cccc(C2=NN(S(=O)(=O)c3ccccc3)C(c3cccs3)C2)c1` (configuration not stated): the inhibition was 25.9% (active).

Regarding `O=[N+]([O-])c1ccc(N(CCO)Cc2ccccc2)c([N+](=O)[O-])c1`, the inhibition is 15.3% (inactive).

Turning to `Cc1ccc(S(=O)(=O)n2cnc3ccccc32)c(C)c1`, the inhibition is -5.48% (inactive).

Turning to `COc1ccc(N=C2SC(C(=O)Nc3ccc(F)cc3)CC(=O)N2C)cc1` (configuration not stated), the inhibition was 3.76% (inactive).

As to `O=C(NCCCN1CCN(c2ccc(F)cc2)CC1)Nc1ccc([N+](=O)[O-])cc1`, the inhibition was 65.1% (active).

Regarding `CN(C)S(=O)(=O)N1CCC(Oc2cccc(C(=O)NCCCC3CCCC3)c2)CC1`, the inhibition was 90.4% (active).

For the compound `O=C(CSCc1ccc([N+](=O)[O-])cc1)NCCSCc1ccccc1`, the inhibition is 28.9% (active).

Take `CCN(CC)Cc1c(C(=O)OC)nnn1-c1nonc1N`: the inhibition is 5.07% (inactive).

With `COc1ccc(CS(=O)/C(Cl)=C(/Cl)C(=O)Nc2ccc(OC)nc2)cc1` (configuration not stated), the inhibition was 63.9% (active).

Turning to `COc1ccc(C)cc1NC(=O)NCCCCc1ccccc1`, the inhibition was 22.6% (active).

As to `CCSc1nsc(NC(=O)Nc2cccc(C(C)=O)c2)n1`, the inhibition was 62% (active).

On to `Nc1nnc(SCC(=O)Nc2ccc3nc(SCC(=O)Nc4ccccc4)sc3c2)s1`, for which the inhibition was 81.6% (active).

`CCOc1ncccc1C(=O)NCCc1ccc(OC)cc1`: the inhibition is 13.4% (inactive).

Regarding `CC(NCc1ccccc1OC1CCCC1)c1ccccc1` (configuration not stated), the inhibition is 33% (active).

Consider `CC1(C)CC(CNCCC(c2ccc(F)cc2)c2ccco2)CCO1` (configuration not stated), for which the inhibition was 23.9% (active).

Take `CC1CN(C(=O)CCC(=O)NCCCN2CCC(Cc3ccccc3)CC2)c2cc(Cl)ccc2O1` (configuration not stated): the inhibition is 49.6% (active).

With `Cc1cccc(NC(=O)c2cccc(C(=O)Nc3cccc(C)c3C)n2)c1C`, the inhibition is 25.4% (active).

Take `CCN1CCN(c2c(Cl)cccc2NC(=O)c2ccc(Br)o2)CC1`: the inhibition is 21% (inactive).

As for `Cc1ccccc1NC(=S)NC(=O)Cc1ccc(Cl)cc1`, the inhibition was 65.3% (active).

As to `Cc1ccc(NC(=S)N(CCCN2CCC(C)CC2)Cc2ccco2)cc1`, the inhibition is -1.82% (inactive).

Take `CS(=O)(=O)N(Cc1ccc(Cl)cc1)c1ccc(C(=O)NCCSCc2ccco2)cc1`: the inhibition is 22.2% (active).

Take `O=C(CCCN1CCc2[nH]c3ccc(F)cc3c2C1)c1ccc(F)cc1`: the inhibition is 44.6% (active).

Consider `O=C(CN1C(=O)/C(=C/c2ccccc2F)Sc2ccccc21)NCc1cccnc1`, for which the inhibition was 63% (active).

Turning to `Cc1ccccc1CN1C(=O)c2ccccc2Sc2ccc(C(=O)NCCCN3CCOCC3)cc21`, the inhibition was 17% (inactive).

Consider `COc1ccc(OC)c(C(c2nnnn2C(C)(C)C)N2CCc3ccccc3C2)c1` (configuration not stated), for which the inhibition was 47.3% (active).

For `Cc1cccc(-c2nc3ccc(C(=O)NCCN4CCN(C)CC4)cc3nc2-c2cccc(C)c2)c1`, the inhibition is 34.7% (active).

Turning to `CC(C)(C)NCc1cc(Br)ccc1OC1CCCC1`, the inhibition was 11.2% (inactive).

Turning to `O=C(COc1ccc(S(=O)(=O)Nc2cccc(C(F)(F)F)c2)cc1)N1CCOCC1`, the inhibition was 28% (active).

`CN(C)CCCN(C(=O)c1ccc(S(=O)(=O)N2CCCCCC2)cc1)c1nc2ccc(Br)cc2s1`: the inhibition is 71.8% (active).

In the case of `CS(=O)(=O)N(CC(O)Cn1c2ccccc2c2ccccc21)c1cccc2ccccc12` (configuration not stated), the inhibition was 41.7% (active).

Turning to `O=C(NCCCN1CCOCC1)c1ccc2c(c1)N(Cc1cccc(F)c1)C(=O)c1ccccc1S2`, the inhibition is 25.3% (active).

`Cc1ccc(CNC(=O)C2CCN(S(=O)(=O)c3ccc4nc5c(c(C(=O)O)c4c3)CC(C)CC5)CC2)cc1` (configuration not stated): the inhibition is 10.8% (inactive).

With `Cc1ccc(NC(=O)CN2CCC3(O)CCCCC3C2c2ccc3c(c2)OCO3)c(C)c1` (configuration not stated), the inhibition was 24.9% (active).

Turning to `CC(C)OCCCNc1ncnc2c1[nH]c1ccc(F)cc12`, the inhibition was 70.9% (active).

For `CN(c1cccc(NC(=O)Nc2ccc(Cl)cc2)c1)S(C)(=O)=O`, the inhibition is 67.3% (active).

`CCN1/C(=C\c2ccc3ccccc3[n+]2CC)Sc2cc(C)ccc21`: the inhibition was 42.9% (active).

In the case of `CCOc1ccc(C(=O)NC(=S)Nc2ccc(N3CCOCC3)c(Cl)c2)cc1[N+](=O)[O-]`, the inhibition is 24.7% (active).

Take `S=C(NCCc1ccccc1)Nc1ccccc1`: the inhibition is 33.6% (active).

For `CCN1CCN(c2ccc([N+](=O)[O-])cc2C(=O)c2ccc(Cl)cc2)CC1`, the inhibition is 41.1% (active).

On to `Cc1ccc2nc(C)c3c(c2c1)N(c1ccccc1)CC3`, for which the inhibition is 22.2% (active).

Take `Clc1ccc(C2CC(c3cccs3)n3ncnc3N2)cc1Cl` (configuration not stated): the inhibition was 15.5% (inactive).

On to `C=CCSc1nsc(NC(=O)Nc2cccc(C(C)=O)c2)n1`, for which the inhibition was 68.9% (active).

Regarding `O=C(Nc1ccccc1F)c1ccc2c(c1)OCO2`, the inhibition was 2.37% (inactive).

On to `COc1cccc(CNCCc2c[nH]c3ccccc23)c1OCc1ccccc1F`, for which the inhibition was 83.6% (active).

On to `COc1ccc(C(CCNCc2ccccc2F)c2ccc(F)cc2)cc1` (configuration not stated), for which the inhibition is 42.1% (active).

As to `CCCCCCCCCCOC(=O)Cn1c(COc2cccc(OC)c2)[n+](C)c2ccccc21`, the inhibition was 81.7% (active).

For `Oc1cccc(/C=N/Nc2ccc(Cl)nn2)c1O`, the inhibition was 28.3% (active).

Take `Cc1ccccc1CN1C[C@@H]2C[C@@H](c3cn(C)nc3-c3ccccc3)N3CCC[C@@]23C1=O`: the inhibition was 21.2% (inactive).

Regarding `COc1ccc(C2Nc3ccccc3C(=O)N2Cc2ccccc2)cc1Cn1nnc2ccccc21` (configuration not stated), the inhibition is 32.1% (active).

As to `Cc1cc(OCc2ccc(C(=O)Nc3ccc(C(=O)O)cc3)o2)ccc1Cl`, the inhibition is 22% (active).

Regarding `CC(C(=O)N1CCN(c2ccccc2F)CC1)c1ccc([N+](=O)[O-])cc1` (configuration not stated), the inhibition was 27.9% (active).

With `O=C(Cc1ccc(Cl)cc1)NC(=S)Nc1ccccc1O`, the inhibition was 96.4% (active).

For the compound `Cc1cc2c(cc1C)N(Cc1ccccc1)C1=NCCCN12`, the inhibition was 9.03% (inactive).

As for `COc1ccc(NC(=O)C2CCC(CNS(=O)(=O)c3csc(C(N)=O)c3)CC2)cc1OC` (configuration not stated), the inhibition is 7.62% (inactive).

Regarding `N=c1n(CCc2ccccc2)c2ccccc2n1Cc1ccccc1F`, the inhibition is 53.5% (active).

Take `COCCCNC(=S)N1CCN(c2nc(-c3cccc(OC)c3)cs2)CC1`: the inhibition is 51.1% (active).

Turning to `CCc1c(C)nc2c(-c3ccccc3)c(C)nn2c1Nc1ccc(NC(C)=O)cc1`, the inhibition was 24.5% (active).

On to `Cn1c(=O)c([N+](=O)[O-])c(Oc2ccccc2)c2ccccc21`, for which the inhibition was 30.5% (active).

On to `O=C(CN1CCN(C(=S)NC2CCCC2)CC1)Nc1ccc(Oc2ccccc2)cc1`, for which the inhibition was 52.8% (active).

`c1ccc(C2CNCc3c2ccc2ccccc32)cc1` (configuration not stated): the inhibition was 73.3% (active).

For the compound `O=C(CCc1ccccc1)Nc1ccc(NC(=O)C2CC2)nc1`, the inhibition was 4.99% (inactive).

For the compound `O=C(Nc1ccc2ccccc2c1)Nc1ccc2snnc2c1`, the inhibition is 61.5% (active).

For `CCC(C)c1ccccc1NC(=O)CN(C)CC(=O)Nc1ccccc1SC` (configuration not stated), the inhibition is 24.8% (active).

In the case of `O=C(CC(=O)Nc1ccc(Cl)c(Cl)c1)N/N=C/c1ccc(O)cc1`, the inhibition was 12.4% (inactive).

Take `COc1ccccc1Oc1ccc(S(=O)(=O)Nc2cccnc2)cc1`: the inhibition was 39.9% (active).

As for `Cc1ccc(SCc2cc(=O)[nH]c(N3CCCCC3)n2)cc1`, the inhibition was -8.9% (inactive).

On to `Fc1ccc(-c2ccc(-c3nn4c(-c5ccco5)nnc4s3)o2)cc1`, for which the inhibition is 12.7% (inactive).

Regarding `Cc1cc(Cl)ccc1OCCCC(=O)Nc1cccc(-n2cnnn2)c1`, the inhibition was 45.7% (active).

Take `CCn1c2ccc(F)cc2c2nnc(SCCN3CCOCC3)nc21`: the inhibition is -2.62% (inactive).

With `CC(C)(C)CC(C)(C)NCC(O)COCCOc1ccc(Br)cc1` (configuration not stated), the inhibition is 47.4% (active).

Consider `Cc1cccc(CS(=O)(=O)c2ncc(Cl)c(C(=O)Nc3ccc(F)cc3)n2)c1`, for which the inhibition is 92.1% (active).

In the case of `Cc1ccc(NC2=C(Cl)C(=O)OC2OC(=O)c2ccccc2C)cc1` (configuration not stated), the inhibition is 39.7% (active).

On to `CCCOc1ccccc1C1CC(=O)Nc2cc3c(cc21)OCO3` (configuration not stated), for which the inhibition is 51.8% (active).

Take `Clc1ccc(-c2cc(C3CCNCC3)[nH]n2)c(Cl)c1`: the inhibition was 35.6% (active).

Regarding `COc1ccc([N+](=O)[O-])cc1N(CC(O)CN(CC(C)C)CC(C)C)S(=O)(=O)c1ccc(C)cc1` (configuration not stated), the inhibition is 66% (active).

In the case of `OC(CNCC1CCCO1)Cn1c2ccc(Br)cc2c2cc(Br)ccc21` (configuration not stated), the inhibition is 81.1% (active).

For the compound `CCC(C(=O)Nc1ccc(C(C)C)cc1)c1ccccc1` (configuration not stated), the inhibition was 95.6% (active).

With `COc1ccccc1N(C(=O)Cn1nnc2ccccc21)C(C(=O)NCc1ccco1)c1ccc(C)o1` (configuration not stated), the inhibition is 25.9% (active).

`COc1cc(NC(=O)CN2C(=O)NC(C)(c3ccc(OC(F)F)cc3)C2=O)cc(OC)c1OC` (configuration not stated): the inhibition is 28.4% (active).

As to `COCCN(Cc1cc2cc3c(cc2nc1Cl)OCO3)C(=O)c1cccc(C)c1`, the inhibition is 37.5% (active).

Turning to `O=C(CSc1nnc(-c2ccco2)o1)NCC(=O)c1ccccc1`, the inhibition was 19.5% (inactive).

Take `CC(=O)Nc1ccc(S(=O)(=O)N(C)CC(=O)NCCC2=CCCCC2)cc1`: the inhibition is -1.52% (inactive).

In the case of `Cc1ccc(C(=O)C[n+]2cc(-c3ccccc3)n3c2CCCCC3)cc1`, the inhibition was 16.7% (inactive).

For `COc1cc(OC)cc(C(=O)N[C@H](C(=O)OCC(=O)NC(C)c2ccccc2)C(C)C)c1` (some centres not stated), the inhibition is 65% (active).

In the case of `Cc1ccc2[nH]cc(CCNC(=O)c3ccc([N+](=O)[O-])cc3)c2c1`, the inhibition was 49% (active).

Take `Cc1ccc(O)c(NC(=S)NC(=O)COc2ccc(Br)cc2)c1`: the inhibition was 83.8% (active).

Take `COc1ccccc1CNC(=O)COc1ccc(C)nc1[N+](=O)[O-]`: the inhibition is -4% (inactive).

`CN(c1ccccc1)S(=O)(=O)c1ccc(C(=O)NCCc2ccccc2)cc1`: the inhibition was 11.5% (inactive).

For `CCc1ccc(N(C(=O)c2csnn2)C(C(=O)NC2CCCCC2)c2ccncc2)cc1` (configuration not stated), the inhibition is 17.6% (inactive).
